Values joined by “and” are separate entries in the source; they are usually repeats but may differ in a detail not shown here. Identical values can stand only once. For some assays here: Entries with a potency or affinity are not part of this list.
Key:
Design in all cases: scale not given: direction of the effect not stated beside the values
[1] = molecular target: Protein translocase subunit SecA (Escherichia coli (strain K12)) (UniProt P10408); test: Assay to Identify E. coli SecA ATPase Inhibitors; type: functional; conditions: 30 µM
Protein translocase subunit SecA (Escherichia coli (strain K12)), sequence (P10408 whole entry): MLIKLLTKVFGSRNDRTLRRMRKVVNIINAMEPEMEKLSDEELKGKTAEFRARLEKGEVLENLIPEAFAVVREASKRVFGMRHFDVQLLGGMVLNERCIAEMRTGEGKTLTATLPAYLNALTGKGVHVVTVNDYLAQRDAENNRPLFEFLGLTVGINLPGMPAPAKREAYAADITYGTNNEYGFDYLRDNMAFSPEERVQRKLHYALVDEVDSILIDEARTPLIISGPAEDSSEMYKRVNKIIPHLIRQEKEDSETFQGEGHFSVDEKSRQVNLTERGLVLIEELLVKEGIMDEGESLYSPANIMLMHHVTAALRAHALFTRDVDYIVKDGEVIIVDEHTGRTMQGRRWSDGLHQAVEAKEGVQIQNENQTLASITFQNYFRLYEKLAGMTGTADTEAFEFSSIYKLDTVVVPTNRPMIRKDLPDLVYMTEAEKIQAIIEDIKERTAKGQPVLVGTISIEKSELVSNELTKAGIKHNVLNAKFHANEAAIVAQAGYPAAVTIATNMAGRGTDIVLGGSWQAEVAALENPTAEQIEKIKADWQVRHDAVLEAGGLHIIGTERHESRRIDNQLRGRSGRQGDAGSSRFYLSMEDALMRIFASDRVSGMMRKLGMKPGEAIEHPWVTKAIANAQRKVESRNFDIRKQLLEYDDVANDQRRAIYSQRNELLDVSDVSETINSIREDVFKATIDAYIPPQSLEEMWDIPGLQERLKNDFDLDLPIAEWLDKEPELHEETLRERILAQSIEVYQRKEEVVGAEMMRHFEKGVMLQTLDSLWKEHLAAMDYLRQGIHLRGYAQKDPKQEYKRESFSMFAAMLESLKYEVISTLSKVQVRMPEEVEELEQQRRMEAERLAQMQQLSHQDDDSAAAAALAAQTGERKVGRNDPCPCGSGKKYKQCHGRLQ

[2] = molecular target: T1, Ubiquitin-activating enzyme e1, putative (Leishmania donovani (strain BPK282A1)) (UniProt E9BSI1); test: Leishmania donovani Ubiquitin Activating Enzyme (LdE1); type: functional; conditions: 30 µM
T1 sequence (whole entry): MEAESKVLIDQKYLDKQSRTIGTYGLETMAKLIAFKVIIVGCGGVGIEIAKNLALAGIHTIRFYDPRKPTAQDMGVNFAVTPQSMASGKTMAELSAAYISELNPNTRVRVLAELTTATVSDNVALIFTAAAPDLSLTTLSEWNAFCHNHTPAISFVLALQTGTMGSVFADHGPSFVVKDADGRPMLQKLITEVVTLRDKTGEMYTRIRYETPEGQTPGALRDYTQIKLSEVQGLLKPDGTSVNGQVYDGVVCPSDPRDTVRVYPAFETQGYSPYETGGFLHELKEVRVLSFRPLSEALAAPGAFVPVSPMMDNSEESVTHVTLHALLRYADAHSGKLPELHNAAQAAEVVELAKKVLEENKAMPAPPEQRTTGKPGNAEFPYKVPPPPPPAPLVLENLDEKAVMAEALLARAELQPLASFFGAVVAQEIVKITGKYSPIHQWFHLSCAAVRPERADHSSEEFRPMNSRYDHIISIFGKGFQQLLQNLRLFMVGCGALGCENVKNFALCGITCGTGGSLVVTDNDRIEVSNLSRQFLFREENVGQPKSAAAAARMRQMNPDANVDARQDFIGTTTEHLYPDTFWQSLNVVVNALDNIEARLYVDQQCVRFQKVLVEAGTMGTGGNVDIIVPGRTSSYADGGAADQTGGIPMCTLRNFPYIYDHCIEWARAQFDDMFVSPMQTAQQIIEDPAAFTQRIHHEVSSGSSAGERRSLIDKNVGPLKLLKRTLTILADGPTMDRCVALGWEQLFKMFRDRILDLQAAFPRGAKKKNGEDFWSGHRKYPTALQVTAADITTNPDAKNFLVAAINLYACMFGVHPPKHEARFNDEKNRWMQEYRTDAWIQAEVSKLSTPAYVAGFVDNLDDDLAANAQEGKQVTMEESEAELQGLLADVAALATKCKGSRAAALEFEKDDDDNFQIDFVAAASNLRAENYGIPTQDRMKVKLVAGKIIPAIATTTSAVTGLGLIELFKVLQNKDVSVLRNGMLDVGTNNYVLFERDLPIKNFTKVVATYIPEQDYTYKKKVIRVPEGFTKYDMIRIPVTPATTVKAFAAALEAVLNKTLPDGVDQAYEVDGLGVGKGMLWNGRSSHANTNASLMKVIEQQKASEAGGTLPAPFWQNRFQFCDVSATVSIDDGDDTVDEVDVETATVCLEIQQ

[3] = molecular target: AMP-activated protein kinase, AMPK (Homo sapiens) (UniProt P54646+O43741+P54619+Q9UGJ0+Q9Y478+Q13131+Q9UGI9); test: AMP-dependent Kinase enzyme assay. An in vitro enzyme assay that detects ADP turnover that is directly proportional to AMPK activity. This uses naive AMPK that is activated during the assay with MK-8722; type: functional; conditions: 30 µM
[4] = molecular target: Sialic acid-binding Ig-like lectin 9 (Homo sapiens) (UniProt Q9Y336); test: Hs-Siglec9 ALPHAscreen SOP 20170721; conditions: 10 µM
Sialic acid-binding Ig-like lectin 9 (Homo sapiens), sequence (Q9Y336 whole entry): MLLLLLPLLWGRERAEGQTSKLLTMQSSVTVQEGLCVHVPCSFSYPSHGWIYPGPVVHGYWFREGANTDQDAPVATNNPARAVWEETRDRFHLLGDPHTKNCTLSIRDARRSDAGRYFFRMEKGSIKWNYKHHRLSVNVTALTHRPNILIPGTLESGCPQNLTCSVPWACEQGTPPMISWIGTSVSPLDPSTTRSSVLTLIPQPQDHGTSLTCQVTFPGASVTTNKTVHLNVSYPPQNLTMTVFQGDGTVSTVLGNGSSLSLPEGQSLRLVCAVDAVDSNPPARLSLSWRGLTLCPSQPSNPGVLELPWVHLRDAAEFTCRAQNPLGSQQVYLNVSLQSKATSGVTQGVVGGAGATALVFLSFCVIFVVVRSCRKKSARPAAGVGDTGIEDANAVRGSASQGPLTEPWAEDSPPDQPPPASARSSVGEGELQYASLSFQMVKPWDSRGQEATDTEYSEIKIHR

Trypanosoma cruzi = test: Trypanosoma cruzi phosphomannomutase and mannose-1-phosphate guanylyltransferase assay; type: functional; conditions: 10 µM
[5] = molecular target: T2, Arginase-2, mitochondrial (Homo sapiens) (UniProt P78540); test: in vitro enzyme assay to detect the production of urea directly proportional to the activity of Arginase II; type: functional; conditions: 33.3 µM; further: in the data most compounds retested in dose-response had high values
T2 sequence (whole entry): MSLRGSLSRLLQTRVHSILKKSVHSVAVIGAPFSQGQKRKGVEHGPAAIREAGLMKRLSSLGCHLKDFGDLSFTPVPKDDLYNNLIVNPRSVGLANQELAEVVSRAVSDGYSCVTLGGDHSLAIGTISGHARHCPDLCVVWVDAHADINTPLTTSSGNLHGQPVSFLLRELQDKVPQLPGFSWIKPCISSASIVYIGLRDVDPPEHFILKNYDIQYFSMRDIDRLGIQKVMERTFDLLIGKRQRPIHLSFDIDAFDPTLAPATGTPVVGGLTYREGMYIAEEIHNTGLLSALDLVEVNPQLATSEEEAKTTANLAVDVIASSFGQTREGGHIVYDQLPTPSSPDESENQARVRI

[6] = molecular target: T3, Proteasome subunit beta (Trypanosoma cruzi) (UniProt O96673); test: Trypanosoma cruzi proteasome chymotrypsin-like activity (TcProtChymo) assay.; further: in the data most compounds retested in dose-response had high values; type: functional; conditions: 9.37 µM
T3 sequence (whole entry): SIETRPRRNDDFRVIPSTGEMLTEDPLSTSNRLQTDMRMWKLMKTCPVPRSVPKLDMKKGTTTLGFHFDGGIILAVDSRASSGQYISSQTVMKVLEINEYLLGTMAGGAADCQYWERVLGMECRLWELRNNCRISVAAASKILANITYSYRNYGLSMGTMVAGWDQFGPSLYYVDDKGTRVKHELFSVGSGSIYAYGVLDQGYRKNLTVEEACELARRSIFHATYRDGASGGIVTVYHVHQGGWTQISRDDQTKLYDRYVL

Homo sapiens = species: Homo sapiens; test: To identify inhibition of the IFN signalling (Jak-Stat) pathway via expression of an eGFP reporter gene under the control of an IFN-stimulated response element (ISRE) containing MxA promoter.; type: functional; conditions: 30 µM
[7] = molecular target: T4, Tyrosyl-tRNA synthetase, putative (Trypanosoma cruzi (strain CL Brener)) (UniProt Q4DSP6); test: Trypanosoma cruzi tyrosyl tRNA synthetase (TcYRS) _High Tyrosine SOP; type: functional; conditions: 30 µM; further: in the data most compounds retested in dose-response had high values
T4 sequence (whole entry): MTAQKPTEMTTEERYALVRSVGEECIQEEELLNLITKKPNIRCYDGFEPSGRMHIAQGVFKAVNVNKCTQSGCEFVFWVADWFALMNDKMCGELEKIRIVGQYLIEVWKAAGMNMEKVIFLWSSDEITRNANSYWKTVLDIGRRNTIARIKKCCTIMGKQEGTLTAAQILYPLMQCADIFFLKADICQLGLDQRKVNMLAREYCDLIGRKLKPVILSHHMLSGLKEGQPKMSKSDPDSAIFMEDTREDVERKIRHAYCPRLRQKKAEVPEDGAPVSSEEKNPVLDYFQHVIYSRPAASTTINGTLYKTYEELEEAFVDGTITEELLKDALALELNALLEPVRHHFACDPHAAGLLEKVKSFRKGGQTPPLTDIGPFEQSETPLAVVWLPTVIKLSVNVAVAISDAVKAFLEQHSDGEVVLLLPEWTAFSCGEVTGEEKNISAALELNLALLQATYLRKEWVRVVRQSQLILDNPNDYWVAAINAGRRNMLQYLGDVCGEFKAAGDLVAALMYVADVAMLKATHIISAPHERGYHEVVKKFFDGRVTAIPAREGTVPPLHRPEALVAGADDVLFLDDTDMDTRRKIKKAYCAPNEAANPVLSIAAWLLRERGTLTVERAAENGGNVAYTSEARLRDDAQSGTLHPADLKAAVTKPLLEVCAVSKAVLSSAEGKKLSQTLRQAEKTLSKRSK

[8] = molecular target: T4, Tyrosyl-tRNA synthetase, putative (Trypanosoma cruzi (strain CL Brener)); test: Trypanosoma cruzi tyrosyl tRNA synthetase (TcYRS) SOP; type: functional; conditions: 30 µM
[9] = molecular target: Chromo domain-containing protein 1 (Saccharomyces cerevisiae (strain ATCC 204508 / S288c) (Baker's yeast)) (UniProt P32657); test: ScCHD-1 Enzyme Inhibition Assay; type: functional; conditions: 30 µM; further: in the data most compounds retested in dose-response had high values
Chromo domain-containing protein 1 (Saccharomyces cerevisiae (strain ATCC 204508 / S288c) (Baker's yeast)), sequence (P32657 whole entry, the tested form may be a part): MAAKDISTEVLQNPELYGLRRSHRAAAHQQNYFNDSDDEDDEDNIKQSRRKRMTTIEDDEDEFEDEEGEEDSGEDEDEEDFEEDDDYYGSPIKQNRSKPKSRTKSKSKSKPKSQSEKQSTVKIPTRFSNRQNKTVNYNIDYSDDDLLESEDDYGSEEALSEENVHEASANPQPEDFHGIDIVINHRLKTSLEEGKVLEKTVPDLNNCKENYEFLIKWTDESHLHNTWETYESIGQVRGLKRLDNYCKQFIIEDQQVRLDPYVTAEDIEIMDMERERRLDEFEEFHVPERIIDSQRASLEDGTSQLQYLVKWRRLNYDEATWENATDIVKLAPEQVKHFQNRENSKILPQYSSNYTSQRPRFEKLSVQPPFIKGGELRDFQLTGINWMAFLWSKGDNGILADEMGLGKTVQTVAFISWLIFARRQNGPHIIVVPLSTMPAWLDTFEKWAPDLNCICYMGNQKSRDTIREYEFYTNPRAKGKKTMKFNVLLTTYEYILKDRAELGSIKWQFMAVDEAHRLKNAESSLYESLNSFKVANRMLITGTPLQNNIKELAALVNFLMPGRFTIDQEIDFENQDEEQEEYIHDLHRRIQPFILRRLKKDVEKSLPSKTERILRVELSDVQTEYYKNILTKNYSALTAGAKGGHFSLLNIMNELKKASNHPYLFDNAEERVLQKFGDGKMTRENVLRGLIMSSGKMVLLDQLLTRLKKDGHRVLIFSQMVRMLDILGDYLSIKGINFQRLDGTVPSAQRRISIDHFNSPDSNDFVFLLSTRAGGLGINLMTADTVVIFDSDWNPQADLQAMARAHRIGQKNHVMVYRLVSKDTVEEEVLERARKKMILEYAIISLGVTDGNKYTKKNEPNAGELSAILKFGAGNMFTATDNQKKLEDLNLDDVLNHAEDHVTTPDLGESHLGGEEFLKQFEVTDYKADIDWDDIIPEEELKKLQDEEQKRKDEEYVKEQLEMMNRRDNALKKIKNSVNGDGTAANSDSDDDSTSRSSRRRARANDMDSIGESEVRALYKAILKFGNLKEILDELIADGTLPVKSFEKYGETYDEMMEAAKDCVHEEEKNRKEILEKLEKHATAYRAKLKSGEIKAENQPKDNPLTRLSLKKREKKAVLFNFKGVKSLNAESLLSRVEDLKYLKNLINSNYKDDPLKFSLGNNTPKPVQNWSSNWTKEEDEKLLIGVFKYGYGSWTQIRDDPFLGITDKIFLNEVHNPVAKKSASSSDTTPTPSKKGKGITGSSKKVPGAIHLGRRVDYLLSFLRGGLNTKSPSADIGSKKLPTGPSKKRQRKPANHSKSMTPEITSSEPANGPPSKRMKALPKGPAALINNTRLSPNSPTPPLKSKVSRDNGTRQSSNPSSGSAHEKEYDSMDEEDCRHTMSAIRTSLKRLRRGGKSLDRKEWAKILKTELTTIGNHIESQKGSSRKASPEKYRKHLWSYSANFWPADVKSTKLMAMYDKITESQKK

N/A = test: Trypanosoma cruzi proteasome luciferase counter-screen; type: functional; conditions: 9.37 µM

SMILES	Percent Effect [1]	Percent Effect [2]	Percent Effect [3]	Percent Effect [4]	Percent Effect (Trypanosoma cruzi)	Percent Effect [5]	Percent Effect [6]	Percent Effect (Homo sapiens)	Percent Effect [7]	Percent Effect [8]	Percent Effect [9]	Percent Effect (N/A)
O=C(NCC1CCOCC1)[C@H]1C[C@@H]2CCN(Cc3ccncc3)C[C@@H]2O1	-1.48%	-2.67%	-3.45%	1.78%	3.28%	-1.25%	14%	-16.5%	1.04%	7.5%	-5.98%	
Cc1cccc(NC(=O)c2sccc2C)n1	-3.25%	23.7%	-0.39%	-12.7%	3.99%	-16.6%	91.2% and 92.2% and 77.2%	16.1%	1.06%	13%	-7.3%	69.5% and 70.4%
Cc1noc(NC(=O)c2ccc(OC(F)(F)F)cc2)n1	-1.74%	18.4%	-0.843%	1.75%	2.52%	-4.68%	75.9% and 76.1% and 72%	75.7%	15.3%	28.4%	-3.4%	32.7% and 35.8%
COCCNC(=O)NCCc1ccn(-c2ccccc2)n1	-3.6%	-3.8%	7.66%	4.04%	5.64%	-0.215%	13.7%	5.09%	-4.17%	10.1%	-16.7%	
N#Cc1ccc(CNCC2CCN(CCO)CC2)cc1	-1.19%	5.48%	-0.789%	-1.57%	-7.05%	5%	9.58%	11.5%	0%	10%	-2.99%	
Cc1nc(CN2C[C@@H]3CN(C(=O)c4cccn4C)C[C@@H]3C2=O)cs1	1.08%	13.5%	1.31%	-6.65%	-4.2%	-0.955%	13.3% and 13.5% and 30.8%	11.3%	3.24%	15.4%	-1.02%	6.13% and 6.46%
CNC(=O)c1cnc(/C=C/c2cc(OC)cc(OC)c2)s1	-6.6%	-5.41%	-2.31%	7.75%	-6.25%	0.417%	21.4%	18.1%	1.98%	-6.1%	-3.49%	
CCN(Cc1ccc2c(c1)OCCO2)C(=O)NCc1nc(C)cs1	0.275%	10.4%	-0.784%	-5.04%	-0.294%	4.84%	14.6%	11.4%	4.76%	11.8%	-19.3%	
Cc1nc(C)n(CC2CCCCN2Cc2nnc(C3CC3)o2)n1 (stereo not given)	0.312%	2.6%	3.13%	1.14%	3.37%	0.712%	1.69%	1.94%	0.971%	7.32%	-9.02%	
COCC(=O)N1CCCn2c(CN3CCCCC3)nnc2C1	-0.412%	11%	1.87%	4.92%	-5.95%	-2.4%	22.7%	24%	7.29%	11.1%	-5.31%	
COc1ccccc1CNC(=O)N1CCCC(NS(C)(=O)=O)C1 (stereo not given)	-6.57%	-15.6%	-5.52%	-17.1%	-3.82%	-2.74%	12.8%	24%	-25.7%	7.06%	-22.9%	
O=C1NCCN1C1CCCN(Cc2coc(-c3ccc(F)cc3)n2)C1 (stereo not given)	-10.2%	-8.11%	-13.5%	25.4%	10.9%	-1.29%	0.898%	57.5%	5.94%	15.8%	-6.73%	
Cc1cc(=O)n(CC(=O)NCCC(C)C)c(-c2cccc(Cl)c2)n1	-6.74%	2.6%	3.52%	10.7%	2.85%	-9.65%	6.49%	2.45%	6.45%	13.6%	5.24%	
Cc1nc(COC[C@@H]2CC[C@H]3[C@H](CCN3c3ncccn3)O2)cs1	-0.526%	0%	-0.411%	3.43%	-0.394%	4.89%	15.2%	8.36%	4.25%	1.28%	2.8%	
CC1=NN(c2ccc(C(=O)N3CCCC(n4ccnc4)C3)cc2)CC1 (stereo not given)	-5.1%	10.1%	-5.15%	0.444%	9.35%	-1.9%	-1.06%	15.8%	10.3%	16.5%	-6.17%	
Cc1nc(C)n(C2CCCN(C(=O)c3cc4ccccc4n3C)C2)n1 (stereo not given)	-3.87%	7.79%	-8.41%	1.64%	5.78%	0.632%	6.71%	17.1%	7.62%	9.41%	-16.3%	
CCC1=N[C@@]2(CC[C@@H]3CN(Cc4ccc(Cl)cc4)C[C@@H]32)C(=O)N1C	-4.15%	2.7%	3.53%	4.31%	-0.0978%	-13.1%	16.4%	14.7%	0%	2.56%	2.84%	
COCCN1C(=O)[C@]2(CC[C@@H]3CN(C(=O)NCC(C)C)C[C@@H]32)N=C1C	1.47%	5.33%	-2.77%	-5%	5.41%	-49.3%	5.3%	-20.3%	1.04%	0%	-4.55%	
CCC1=N[C@@]2(CC[C@@H]3CN(CC(=O)N(C)C)C[C@@H]32)C(=O)N1CC1CC1	-0.889%	6.67%	3.24%	-0.307%	-6.88%	-12.2%	17.2%	4.45%	0%	10.3%	-7.25%	
CC(C)Nc1nc(N2CCOCC2)nc2c1CN(CC(=O)N(C)C)CC2	-9.2%	0%	6.79%	-0.0149%	-0.591%	1.17%	-5.37%	15.8%	-1.06%	-3.85%	-5.05%	
CCS(=O)(=O)CCNC(=O)c1ccc(-c2ccc(C)cc2)cc1F	-3.31%	5.2%	-1.14%	2.26%	-2.26%	-2.76%	14.6%	18.8%	-14%	1.24%	2.27%	
NC(=O)Cc1ccc(NC(=O)C2CCOCC2)cc1	-3.03%	10.8%	-5.71%	-1.1%	-7.52%	2.03%	11.5%	19.3%	5.94%	15.8%	-1.7%	
